# Experimental data reported in PubChem BioAssay (NCATS).
# Records with an inconclusive call do not appear. Where a call stands in place of a potency, no number is given. Activity calls are given as the source filed them. The call rests on the fitted dose curve; in most records, active means well fitted cell-killing curve with a large enough effect; inconclusive means small, poorly fitted or top-dose-only effect, or effect the other way; inactive means flat fitted curve, though single readings scatter. *1 amine or outer side, *2 acyl side, *3 side chain or, on linkers, in order; H or OH if unused. Where a SMILES comes first, the peptide text is derived from it. [ ]: non-standard residue; d: D form. X13 = O=C(C(CC(O)CO)O[*:1])[*:2]; NMeV = CN[CH](C(=O)O)C(C)C; NMeA = CN[CH](C)C(=O)O; βAla = NCCC(=O)O
# Tested on: Tov-21-G
# Assay: Primary qHTS to identify gynecologic anti-cancer compounds using libraries of approved drugs and bioactive compounds (AID 1345084); further: nearly all actives have a fitted effect of over 55% in size
# Details: Gynecologic cancer cell panel viability, ATPlite luminescence, 48 h; series mostly up to 57.5 µM
# Summary of the method: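 Cells, 1,000 per well, were allowed to settle for 16 h at 37 C before compound addition. Five concentrations were tested for 48 h, and viability was read by ATPlite luminescence after 15 min at room temperature.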
Compound,Potency,"activity change, negative = cytotoxicity"
NC(Cc1c[nH]c2ccc(O)cc12)C(=O)O (stereo not given),inactive,–
CCN=C1N[C@@H]2[C@@H](O)[C@H](O)[C@@H](CO)O[C@@H]2S1,inactive,–
O=C(NC1CCN(CC(F)(F)F)CC1)c1ccc(-c2cccc(F)c2)nc1,inactive,–
COc1cc(/C=C/C(=O)O[C@H]2[C@@H]3C=CO[C@@H](O[C@@H]4O[C@H](CO)[C@@H](O)[C@H](O)[C@H]4O)[C@@H]3[C@@]3(CO)O[C@@H]23)ccc1O,inactive,–
C[C@@H]1[C@H](O)[C@@H]2OC(=O)C3=C2[C@H](CCC3)[C@@]12C[C@@H](c1ccoc1)OC2=O,inactive,–
CC1OC(OC2CCC3(C)C(CCC4(C)C3C=CC35OCC6(CCC(C)(C)CC63)CCC45C)C2(C)CO)C(OC2OC(CO)C(O)C(O)C2O)C(O)C1OC1OC(CO)C(O)C(O)C1O (stereo not given),–,3.71% [at 11.6 µM] (inactive)
CCC(C)C1NC(=O)C2CCCN2C(=O)C(CC(O)CO)OC(=O)CCNC(=O)C(C)N(C)C(=O)C(C(C)C)N(C)C1=O (stereo not given) (cyclo([X13]PI[NMeV][NMeA][βAla]); configuration not given here),inactive,–
CC(O)C(=O)/C=C/C=C/C(=O)OC1C=C2COC(=O)C2(O)C2(C)CCCC(C)(C)C12 (stereo not given),inactive,–
CC(C)C(O)(CO)CCO[C@@H]1O[C@H](CO[C@H]2OC[C@](O)(CO)[C@H]2O)[C@@H](O)[C@H](O)[C@H]1O (stereo not given in full),inactive,–
Nc1ncnc2c1ncn2[C@H]1O[C@@H](C(=O)N2CCN(CC(=O)Nc3cccc4c3CNC4=O)CC2)[C@H](O)[C@@H]1O,inactive,–
